This note sets out measurements from PubChem BioAssay AID1851 (National Center for Advancing Translational Sciences (NCATS), 2009).

The whole screen tested about 16,000 compounds, of which about 2,600 (16%) were called active. Not shown: some 20% with an inconclusive outcome. These entries were drawn from the full list. Unmarked numbers belong to inactive results. The call rests on the fitted dose curve; in most records, active means well fitted curve in the direction sought with a large enough effect; inconclusive means small, poorly fitted or top-dose-only effect, or effect the other way; inactive means no such curve, though single readings can be large or run the other way.
On the % scale 0 is the no-effect control and ±100 the full control effect.

In the test the target is Cytochrome P450 2D6 (Homo sapiens) (UniProt P10635). In words: Cytochrome panel assay with activity outcomes. The conditions noted are these: recombinant CYP, pro-luciferin dealkylation, luminescence, p450-cyp2d6; series mostly up to 57.1 µM.
Chain of Cytochrome P450 2D6 (Homo sapiens) (P10635 whole entry, looked up): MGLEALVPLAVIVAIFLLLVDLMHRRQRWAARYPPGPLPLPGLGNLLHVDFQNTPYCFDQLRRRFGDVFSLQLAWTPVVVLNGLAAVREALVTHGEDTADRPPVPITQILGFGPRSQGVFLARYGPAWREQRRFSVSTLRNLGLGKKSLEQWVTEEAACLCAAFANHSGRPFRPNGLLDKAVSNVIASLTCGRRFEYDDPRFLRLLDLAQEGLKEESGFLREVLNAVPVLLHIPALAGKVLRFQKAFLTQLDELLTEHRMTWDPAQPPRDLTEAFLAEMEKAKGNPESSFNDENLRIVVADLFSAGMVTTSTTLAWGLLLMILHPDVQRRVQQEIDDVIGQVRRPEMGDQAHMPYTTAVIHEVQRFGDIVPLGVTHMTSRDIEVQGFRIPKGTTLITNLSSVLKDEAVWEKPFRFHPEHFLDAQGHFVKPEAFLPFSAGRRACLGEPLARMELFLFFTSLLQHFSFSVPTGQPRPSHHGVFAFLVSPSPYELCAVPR
For orientation: AC50 means the concentration at which the activity in the assay is half-maximal. Regarding `N#Cc1c2c(c(-n3cnc4ccccc43)n3c1nc1ccccc13)CCC2`, the AC50 entry was “inactive”.
The same measure, in the same setting: then `CCn1c(C)cc(/C=C2\SC(=O)N(CC(=O)Nc3ccc(C)c(C)c3)C2=O)c1C`, with “inactive”; and `COc1cccc(-c2cc(NCCc3c[nH]c4ccc(OC)cc34)ncn2)c1`, with 15.8 µM (active).
On the same count and under the same terms, under `O=S(=O)(c1cccc2nsnc12)N1CCCC1` stands “inactive”; under `CCN(CC)c1ccc(SS(=O)(=O)O)cc1`, “inactive”.
Turning to `CC(C)c1nnc(NC(=O)c2sc3ccccc3c2Cl)s1`, the AC50 entry was “inactive”.
`CCOc1ccccc1Nc1ccc(N)cc1S(=O)(=O)O`: the activity, negative = inhibition is 0.246% [at 11.4 µM].
For `CCNC(=O)COC(=O)c1cc(-c2ccc(OC)cc2)nc2ccccc12`, the AC50 result is “inactive”.
Still for that read-out and setting: then `Cc1cc(C)n(-c2cc(N3CCN(C(=O)c4ccc(C(C)(C)C)cc4)CC3)ccc2[N+](=O)[O-])n1`, with “inactive”.
For `Cc1ccc(C(=O)NCCNC(=O)CN2CCOCC2)cc1`, the AC50 entry is “inactive”.
The same measure, in the same setting: then `COc1cccc(Nc2ncc3nc(CCc4ccccc4)c(=O)n(Cc4cccs4)c3n2)c1`, with “inactive”.
Regarding `CC(C)(C)NC(=S)Nc1ccc(Nc2ccccc2)cc1`, the AC50 is 14.1 µM (active).
Turning to `Cn1c(=O)c2[nH]c(COCc3nc4c([nH]3)c(=O)n(C)c(=O)n4C)nc2n(C)c1=O`, the activity, negative = inhibition was 3.11% [at 11.4 µM].
As for `Cc1ccccc1C(=O)Nc1cccc(NC(=S)NC(=O)c2cccs2)c1`, the AC50 result is “inactive”.
`CO[C@@H](NC(N)=O)C(=O)O`: the activity, negative = inhibition was 2.43% [at 11.4 µM].
Turning to `O=C(O)C12CC3(C(=O)O)CC(C(=O)O)(CC(C(=O)O)(C1)C3=O)C2=O`, the activity, negative = inhibition is -4.61% [at 11.4 µM].
Consider `CC(C)(C)S(=O)(=O)c1cnc2c(-c3ccc(F)cc3)cnn2c1N`, for which the AC50 entry was “inactive”.
`Cc1ccc(/C=N/NC(=O)CSc2nc3ccccc3n2C)s1`: the AC50 was 7.08 µM (active).
The same measure, in the same setting: under `C=CCSc1ncccc1C(=O)NCc1ccc(C)cc1` stands “inactive”.
On the same count and under the same terms, under `Cc1cc2c(cc1C)-c1nnc(-c3ccc4ccccc4n3)n1C(C)(C)C2` stands “inactive”.
For `COc1ccc(N2C(=O)c3ccccc3NC2c2ccc(OC)c(CSc3ccccn3)c2)cc1` (stereo unspecified), the AC50 entry was “inactive”.
Still for that read-out and setting: under `O=C(Nc1ccccc1-c1nc2ccccc2[nH]1)c1ccc(S(=O)(=O)N2CCCCC2)cc1` stands “inactive”.
Regarding `Cc1cc(C(=O)NNC(=S)NC(C)c2ccccc2)c2ccccc2n1` (stereo unspecified), the AC50 entry is “inactive”.
Same read-out and setting: then `O=C(c1cccc(F)c1)N1CCC2(CC1)CCN(c1ccccc1)CC2`, with “inactive”; and `C/C(=C\C(=O)c1ccc(Br)cc1)NCc1ccc2c(c1)OCO2`, with 7.94 µM (active).
Same read-out and setting: then `O=C(OCC#CCSc1nnc(-c2cccc3ccccc23)o1)c1ccco1`, with “inactive”; and `CC1=NCC[N@@+]1(CCc1ccccc1)Cc1ccccc1`, with 0.0501 µM (active).
Consider `CCOc1ccc(N2C(=O)/C(=C/c3cccs3)N(CC(=O)OC)C2=S)cc1`, for which the AC50 result is “inactive”.
Still for that read-out and setting: under `Cc1cc(N2CCN(C)CC2)nc2ccc(NC(=O)CCC(=O)NCc3ccco3)cc12` stands “inactive”.
On the same count and under the same terms, then `CS(=O)(=O)N1CC(C(=O)NC2CC2)Oc2ccc(Cl)cc21` (stereo unspecified), with “inactive”; and `CN1CCN(CCCNC(=O)c2ccc(CSCc3cccc(Cl)c3)o2)CC1`, with 10 µM (active); and `CCc1ccccc1NC(=O)c1ccc(-n2c(C)ccc2C)cc1`, with “inactive”.
For the compound `CCN(CC)C(=O)C1CCN(S(=O)(=O)c2ccc3oc4ccccc4c3c2)CC1`, the AC50 entry was “inactive”.
Still for that read-out and setting: then `Cc1nc2ncnn2c(C)c1CCC(=O)NC(C)c1ccc2c(c1)OCCO2` (stereo unspecified), with “inactive”; and `CCNc1ncc2nc(-c3ccc(OC)cc3)c(=O)n(Cc3cccc(OC)c3)c2n1`, with “inactive”.
As for `CC1(C)O[C@@H]2C[C@H]3[C@H]4C[C@H](F)C5=CC(=O)C=C[C@@]5(C)[C@@H]4[C@H](O)C[C@]3(C)[C@]2(C(=O)CO)O1`, the activity, negative = inhibition was -4.12% [at 25.6 µM].
In the case of `CC(/C=N\NC(=O)Cn1c(C)nc2ccccc21)=C\c1ccccc1`, the AC50 entry is “inactive”.
Same read-out and setting: then `COc1cccc(-c2ccc3ncnc(NCc4cccs4)c3c2)c1`, with 10 µM (active); and `COCC(=O)N1CCC2(CCCN(Cc3ccccc3OC)C2)CC1`, with “inactive”.
Turning to `N#Cc1cccc(NC(=O)N2CC[C@@]3(CCCN(C(=O)c4ccncc4)C3)C2)c1`, the AC50 result was “inactive”.
Still for that read-out and setting: under `C(=N\n1cnnc1)/c1cccn1-c1ccccc1` stands “inactive”; under `COc1ccc(Cn2c(SCc3ccccc3C)nc3cc(OC)c(OC)cc3c2=N)cc1`, 1.26 µM (active); under `Cc1ccc2ncc([N+](=O)[O-])n2c1`, “inactive”.
`O=C1CC(c2ccc3c(c2)OCO3)CN1` (stereo unspecified): the AC50 entry was “inactive”.
Take `Cc1cc2ccccc2c(=O)n1CC(=O)NCC(=O)N1CCCC1`: the AC50 result is “inactive”.
For the compound `CC1=NN(c2ccc(C)cc2C)C(=O)C1C(c1ccccc1)C1C(=O)N(c2ccc(C)cc2C)N=C1C` (stereo unspecified), the AC50 result is “inactive”.
On the same count and under the same terms, under `CCC[C@H]1C(=O)N2C(N(C)C)=Nc3ccc(C)cc3N2C1=O` stands “inactive”; under `COC(=O)c1ccc(Oc2coc3cc(OCc4cnn(-c5ccccc5)c4)ccc3c2=O)cc1`, “inactive”; under `COc1cccc(Nc2ncc3nc(-c4cccs4)c(=O)n(CCC#N)c3n2)c1`, “inactive”.
As for `N#Cc1nc(-c2ccc(F)cc2)oc1N1CCCC1`, the AC50 entry was “inactive”.
As to `NNC(=O)c1nn(-c2ccc(Cl)cc2)ccc1=O`, the AC50 result is “inactive”.
On the same count and under the same terms, then `O=C(N/N=C(\c1ccccc1)c1cccnc1)C(O)(c1ccccc1)c1ccccc1`, with “inactive”; and `O=C1CSC(c2ccccn2)N1c1ccc(Cl)c(Cl)c1` (stereo unspecified), with “inactive”.
On the same count and under the same terms, under `CNc1cc(CSC)nc(SCc2ccc(Cl)c(Cl)c2)n1` stands 28.2 µM (active); under `CCCOC(=O)c1c(NC(=O)/C=C/c2cnn(C)c2C)sc(C(=O)OCC)c1C`, “inactive”.
With `O=C(CSc1nc2ccc([N+](=O)[O-])cc2s1)c1ccc2ccccc2c1`, the activity, negative = inhibition is -13.4% [at 11.4 µM].
In the case of `Cc1cc(C)c(S(=O)(=O)N2CCCCC2)c(C)c1N(C)S(=O)(=O)c1ccccc1`, the AC50 result was “inactive”.
As to `COCC(=O)N1CCC2(CC1)CCN(c1ccccn1)CC2`, the AC50 entry was “inactive”.
As to `CC(C)COP(=O)(c1ccc(N(C)C)cc1)C(O)c1ccccc1F` (stereo unspecified), the AC50 result was “inactive”.
For the compound `Cc1cc(C(C#N)c2cccc(Cl)c2)n2ncnc2n1` (stereo unspecified), the AC50 result is “inactive”.
Regarding `Cc1cccc(CNc2ccnc(-c3ccc(C(=O)N(C)C)cc3)n2)c1`, the AC50 entry was “inactive”.
As for `CC(C)=NO[C@@H](C)c1cn([C@@H]2COC[C@@H]2O)nn1`, the activity, negative = inhibition is 14.3% [at 11.4 µM].
As for `CCN(CC)CCOC(=O)[C@@H](c1ccccc1)C1CCCCC1`, the AC50 is 0.631 µM (active).
Same read-out and setting: under `O=c1ccn(-c2cccc(C(F)(F)F)c2)nc1-c1ccn(-c2ccccc2F)n1` stands “inactive”.
On the same count and under the same terms, under `COc1ccccc1-c1ccc2ncnc(Nc3ccccc3)c2c1` stands 10 µM (active); under `Nc1nnnn1/N=C\c1ccc(Cl)c([N+](=O)[O-])c1`, “inactive”.
Turning to `CC1=C(C#N)C(NC(=O)C2CCCCC2)(C(F)(F)F)C(=O)N1` (stereo unspecified), the AC50 result is “inactive”.
For the compound `COc1ccc(OCCSc2ncn[nH]2)cc1`, the AC50 entry is “inactive”.
For `Cc1nc2ncnn2c(C)c1CCC(=O)NCc1ccco1`, the AC50 entry is “inactive”.
On the same count and under the same terms, under `C=CCN1CCN(c2nc3ccccc3nc2C#N)CC1` stands 1.26 µM (active); under `CC1(C)CC(=O)c2c(Cc3ccccc3)n[nH]c2C1`, “inactive”; under `NC(=NCc1ccc(Cl)c(Cl)c1)NC(=O)c1nc(Cl)c(N)nc1N`, 12.6 µM (active).
On the same count and under the same terms, then `O=C(NCc1cc(F)cc2c1OCCO2)[C@H]1C[C@@H]1[C@H](NP(=O)(c1ccccc1)c1ccccc1)c1ccccc1`, with “inactive”; and `CCCC(=O)Nc1nc2nc(-c3ccccc3)cc(-c3ccccc3)n2n1`, with “inactive”; and `Cc1ccc2nc(NC(=O)CSc3nc4c(c(=O)n3C)SC(C)C4)sc2c1` (stereo unspecified), with “inactive”.
Regarding `C[C@H](N=C(NC#N)Nc1ccncc1)C(C)(C)C`, the AC50 entry is “inactive”.
As for `CCOC(=O)N1CCN(C(=O)c2ccc(OC)c(OC)c2)CC1`, the AC50 entry was “inactive”.
In the case of `CC(C)NCCOCCSc1ccc(Cl)cc1`, the AC50 is 3.55 µM (active).
For the compound `Cc1ccccc1OCC(O)Cn1c2ccccc2c2ccccc21` (stereo unspecified), the AC50 was 0.891 µM (active).
For `Nc1ccccc1N=Nc1c(S(=O)(=O)O)cc2cc(S(=O)(=O)O)cc(O)c2c1O`, the activity, negative = inhibition was -13.1% [at 11.4 µM].
In the case of `COc1c(O[C@H]2O[C@@H](CO)[C@@H](O)[C@@H](O)[C@@H]2O)cc2c(c1OC)-c1ccc(SC)c(=O)cc1[C@H](NC(C)=O)CC2`, the activity, negative = inhibition was -2.73% [at 25.6 µM].
For the compound `Nc1cc(Cl)ccc1Oc1ccccc1`, the AC50 result is “inactive”.
For `COc1ccccc1-c1cc(-n2ccnc2)ncn1`, the half-maximal activity concentration (AC50) is 12.6 µM (active).
Regarding `CCOC(=O)c1sc(NC(=O)CSc2n[nH]c(-c3ccc(Cl)cc3Cl)n2)c(C#N)c1C`, the AC50 was 28.2 µM (active).
In the case of `CCOc1ccc(-n2ccnc2SCC(=O)Nc2nnc(C)s2)cc1`, the AC50 entry was “inactive”.
`O=C(O)C(=O)/C=C(\O)c1ccc(Br)cc1`: the activity, negative = inhibition is -0.0145% [at 11.4 µM].
With `CCCn1nc2cc(C(=O)NCCc3ccc(C)cc3)ccc2c1OCC`, the AC50 was 3.55 µM (active).
Take `COc1ccccc1-c1nccc(NCc2ccccc2)n1`: the AC50 is 3.98 µM (active).
Regarding `Cc1ncc([N+](=O)[O-])n1CCO`, the AC50 result was “inactive”.
`O=C(NCCc1ccccn1)c1cc(C(=O)C2CCCCC2)c[nH]1`: the AC50 entry is “inactive”.
As to `COc1cc(=O)n2c(n1)SCCC2`, the AC50 entry is “inactive”.
The same measure, in the same setting: then `CCOC(=O)C1CCCN(C(=O)c2sc3nc(-c4ccc(OC)cc4)cn3c2C)C1` (stereo unspecified), with “inactive”.
The same measure, in the same setting: under `Cc1nc2ccccn2c1/C(O)=C1\C(=O)C(=O)N(CCN2CCOCC2)C1c1cccnc1` (stereo unspecified) stands “inactive”.
Take `COC(=O)[C@@H]1[C@@H]2C[C@H]3c4[nH]c5cc(OC)ccc5c4CCN3C[C@@H]2C[C@H](OC(=O)c2cc(OC)c(OC)c(OC)c2)[C@H]1OC`: the activity, negative = inhibition is -9.04% [at 25.6 µM].
As for `CCn1nnnc1SCC(=O)NC1CCCC1`, the AC50 entry is “inactive”.
Still for that read-out and setting: under `N#Cc1c(-c2ccccc2)nc2n(c1=O)CCS2` stands “inactive”.
As for `CC1(C)CC(=O)C(CCC(=O)c2ccccc2)C(C)(C)N1` (stereo unspecified), the AC50 was 0.891 µM (active).
Regarding `CC(=O)c1ccc(N2CCC(c3cc(-c4ccc(Cl)cc4Cl)n[nH]3)CC2)c([N+](=O)[O-])c1`, the AC50 result was “inactive”.
Take `O=C(Nc1cccnc1)c1ccc(COc2cc(Cl)ccc2Cl)o1`: the AC50 was 15.8 µM (active).
On the same count and under the same terms, under `Cc1cccc(Oc2ncnc3onc(C)c23)c1C` stands “inactive”; under `COc1cccc(Cn2c(=O)c(CCc3ccccc3)nc3cnc(N(C)C)nc32)c1`, “inactive”.
